Data: PubChem BioAssay AID743100 (Vanderbilt Specialized Chemistry Center, 2013)
A number with no mark means an inactive call. Calls of active or inactive are those of the source.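 How the source made its calls: active means calcium response above 60% of the acetylcholine maximum at human M5, as a positive modulator; inactive means the rest.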

Each molecule was assayed against Muscarinic acetylcholine receptor M5 (Homo sapiens) (UniProt P08912) (assay: potentiators of ACh response at human M5 – cell-based, single concentration, CHO-K1 hM5, calcium flux (AID 743100)). Settings: CHO-K1 hM5, Fluo-4 calcium flux, ACh EC20, hits give high values; at 10 µM unless noted.
Muscarinic acetylcholine receptor M5 (Homo sapiens), sequence (P08912 whole entry, looked up): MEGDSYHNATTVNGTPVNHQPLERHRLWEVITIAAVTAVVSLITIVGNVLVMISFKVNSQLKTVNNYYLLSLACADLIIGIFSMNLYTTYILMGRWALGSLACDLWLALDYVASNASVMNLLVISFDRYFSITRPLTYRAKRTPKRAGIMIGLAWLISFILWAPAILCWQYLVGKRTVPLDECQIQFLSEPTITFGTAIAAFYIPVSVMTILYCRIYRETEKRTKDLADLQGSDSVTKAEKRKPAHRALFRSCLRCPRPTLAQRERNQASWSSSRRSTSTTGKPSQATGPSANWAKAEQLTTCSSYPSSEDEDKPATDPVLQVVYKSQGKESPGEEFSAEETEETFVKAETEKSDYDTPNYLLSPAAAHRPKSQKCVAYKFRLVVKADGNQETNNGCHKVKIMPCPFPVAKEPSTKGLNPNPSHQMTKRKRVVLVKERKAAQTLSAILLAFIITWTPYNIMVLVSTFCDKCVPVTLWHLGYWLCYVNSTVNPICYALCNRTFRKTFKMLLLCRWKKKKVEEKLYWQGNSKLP

SMILES | % ACh max response
CCN(Cc1ccccc1)C(=O)C1CCN(S(=O)(=O)c2c(C)noc2C)CC1 | 25.9% [at 30 µM]
CCN(Cc1ccccc1)C(=O)C1CCN(S(=O)(=O)c2ccc3c(c2)OCO3)CC1 | 62.9% (active)
CCN(Cc1cccc(C(F)(F)F)c1)C(=O)C1CCN(S(=O)(=O)c2ccc3cn[nH]c3c2)CC1 | 35.4%
CCN(C(=O)C1CCN(S(=O)(=O)c2ccc(-n3cccn3)cc2)CC1)[C@H](C)c1ccccc1 | 97.5% (active)
CCN(Cc1cccc(F)c1)C(=O)C1CCN(S(=O)(=O)c2ccc3cn[nH]c3c2)CC1 | 84.8% (active)
CCN(Cc1ccccc1)C(=O)C1CCNCC1 | 14.9% [at 30 µM]
CCN(Cc1ccccc1)C(=O)C1CCN(S(=O)(=O)c2cccnc2Cl)CC1 | 30% [at 30 µM]
CCOC(=O)C1(Cc2ccccc2)CCN(S(=O)(=O)c2ccc3occc3c2)CC1 | 18.7%
CC1c2ccccc2CCN1C(=O)C1CCN(S(=O)(=O)c2ccc3occc3c2)CC1 (configuration not stated) | 28.5%
CC1c2ccccc2CCN1C(=O)C1CCN(S(=O)(=O)c2ccc3cn[nH]c3c2)CC1 (configuration not stated) | 36.3%
CCN(Cc1ccccc1)C(=O)C1CCN(S(=O)(=O)C(C)C)CC1 | 20.8% [at 30 µM]
CCN(Cc1ccccc1)C(=O)C1CCN(S(=O)(=O)c2ccc3nn(C)cc3c2)CC1 | 51.4%
CCN(Cc1ccccc1)C(=O)C1CCN(S(=O)(=O)c2ccc3nsnc3c2)CC1 | 77.9% [at 30 µM] (active)
CCN(Cc1ccccc1)C(=O)C1CCN(S(=O)(=O)c2ccccc2C)CC1 | 28.6% [at 30 µM]
O=C1N(Cc2ccccc2C(F)(F)F)CCCC12CCN(S(=O)(=O)c1ccc3[nH]ncc3c1)CC2 | 22.6%
CCN(Cc1ccccc1)C(=O)C1CCN(S(=O)(=O)c2cccc3nsnc23)CC1 | 40.8% [at 30 µM]

SMILES | % ACh max response
CCN(Cc1ccccc1)C(=O)C1CCN(S(=O)(=O)c2ccccc2OC(F)(F)F)CC1 | 17.5% [at 30 µM]
CCN(Cc1ccccc1)C(=O)C1CCN(S(=O)(=O)c2ccc(Cl)nc2)CC1 | 50.1% [at 30 µM]
CCN(Cc1ccccc1)C(=O)C1CCN(S(=O)(=O)c2ccc(OC(F)F)cc2)CC1 | 66.1% [at 30 µM] (active)
CCN(Cc1cccnc1)C(=O)C1CCN(S(=O)(=O)c2ccc3cn[nH]c3c2)CC1 | 19.8%
CCN([C@H](C)c1ccccc1)S(=O)(=O)C1CCN(C(=O)c2ccc3[nH]ncc3c2)CC1 | 26.9%
CCN(C(=O)C1CCN(S(=O)(=O)c2cc(F)c(F)c(F)c2)CC1)[C@H](C)c1ccccc1 | 71.9% (active)
CCN(Cc1ccc(OC)cc1)C(=O)C1CCN(S(=O)(=O)c2ccc3cn[nH]c3c2)CC1 | 32%
CC(=O)N(Cc1ccccc1)CC1CCN(S(=O)(=O)c2ccc3occc3c2)CC1 | 8.25%
CCN(Cc1ccccc1C#N)C(=O)C1CCN(S(=O)(=O)c2ccc3cn[nH]c3c2)CC1 | 36.8%
CCN(Cc1ccccc1)C(=O)C1CCN(S(=O)(=O)c2ccc3c(c2)OCCO3)CC1 | 72.2% [at 30 µM] (active)
CC(=O)N(Cc1ccccc1)CC1CCN(S(=O)(=O)c2ccc(OC(F)(F)F)cc2)CC1 | 6.72%
COc1cccc(S(=O)(=O)N2CCC(CN(Cc3ccccc3)C(C)=O)CC2)c1 | 12.7%
CCN(CC1CCN(S(=O)(=O)c2ccc3occc3c2)CC1)C(=O)c1ccccc1 | 10.9%
CCN(Cc1ccc(OC(F)(F)F)cc1)C(=O)C1CCN(S(=O)(=O)c2ccc3cn[nH]c3c2)CC1 | 40.8%
CCN(Cc1ccccc1)C(=O)C1CCN(S(=O)(=O)c2ccc(Br)cc2)CC1 | 62.1% [at 30 µM] (active)
CCN(Cc1ccc(Oc2ccccc2)cc1)C(=O)C1CCN(S(=O)(=O)c2ccc3cn[nH]c3c2)CC1 | 39.1%
